Compound activity from PubChem.
aDG glyco up: increases alpha dystroglycan glycosylation; Pro5-aDG cells, alpha-DG glycosylation AlphaScreen (IIH6); 0% Pro5, 100% B10-LARGE cell signal; activation, % at 10 µM; 360,000 tested, 0.22% active;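 active = activation of at least 8% versus controls, or a plate z-score of at least 8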;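 note: Pro5 are CHO cells carrying HIG-tagged alpha-DG that lacks glycosylation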
COUP-TFII inh: blocks human COUP-TFII nuclear receptor; HEK293T NGFI-A luciferase reporter, luminescence; inhibition, % at 8.6 µM; P24468; 370,000 tested, 0.7% active;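 active = inhibition above a per-plate cutoff, mean inhibition of test wells between control levels plus 3 SD, cut at about 38% in these data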;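 note: cells cotransfected with COUP-TFII expression vector driving the NGFI-A reporter; 0% = median of COUP-TF2 test wells and 100% = reporter-only cells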
Gli-Sufu block: blocks Gli-Sufu signaling in a luciferase reporter; inhibition, % at 5 µM; AID 588413; 340,000 tested, 0.74% active; Sufu-KO-LIGHT fibroblasts, Gli luciferase reporter luminescence;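 active = inhibition above about 55%, limit read from the data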;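 note: 0% = DMSO-treated cells and 100% = wells with medium but no cells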
HIV Env fusion: blocks HIV Env-driven cell-cell fusion; HeLa-JRFL Env/CEM21 cell fusion, luciferase; inhibition, % at 12.3 µM; 360,000 tested, 1.1% active; AID 651610;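 active = mean replicate inhibition score of at least 50 and every replicate individually at or above 50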;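 note: 0% = plate neutral controls and 100% = maraviroc near 300 nM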
GalR3 antag: antagonists of human GalR3 | HEK293 GalR3-CNG cAMP membrane potential fluorescence; galR3 body fused to GalR1 C-terminus | inhibition, % at 3 µM | 360,000 tested, 0.44% active | O60755;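 active = inhibition above the screen-wide average plus 3 SD, cut at about 13% in these data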;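 note: forskolin and galanin both at EC90 stimulate the cells; cAMP rise reported by CNG channel membrane potential dye signal; 0% = forskolin plus galanin with DMSO and 100% = forskolin alone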
Target sequence (O60755 1-299 limits assumed): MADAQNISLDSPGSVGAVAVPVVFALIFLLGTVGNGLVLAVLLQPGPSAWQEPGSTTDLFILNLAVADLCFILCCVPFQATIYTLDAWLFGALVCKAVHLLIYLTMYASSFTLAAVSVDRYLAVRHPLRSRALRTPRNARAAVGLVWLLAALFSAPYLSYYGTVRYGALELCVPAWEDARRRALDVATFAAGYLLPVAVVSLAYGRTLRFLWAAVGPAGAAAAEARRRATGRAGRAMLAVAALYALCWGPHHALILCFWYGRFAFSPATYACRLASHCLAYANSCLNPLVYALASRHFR
* = called active by the depositor; ? = inconclusive; / = not tested or not shown; [ ] = another dose, or the depositor's remark. The list is not random: actives were taken first. Their share in the collection is about 2.1%.

SMILES	aDG glyco up	COUP-TFII inh	Gli-Sufu block	HIV Env fusion	GalR3 antag
CC1C(=O)N(Cc2ccc([N+](=O)[O-])cc2)c2ccccc2N1C(=O)c1c(F)cccc1F (stereo not given)	0	30	11	78*	-13
O=[N+]([O-])c1ccc(O)c(C(C#Cc2ccccc2)N2CCOCC2)c1 (stereo not given)	0	2	4	89*	-6
C[C@@H]1CN([C@H](C)CO)C(=O)c2cc(NS(=O)(=O)c3ccccc3)ccc2O[C@@H]1CN(C)S(=O)(=O)c1cn(C)cn1	/	/	/	-11[16.7 µM]	/
COCC#Cc1cnc2c(c1)C(=O)N([C@H](C)CO)C[C@@H](C)[C@H](CN(C)C(=O)C1CCCCC1)O2	/	/	/	0[16.7 µM]	/
Nc1ncc(Br)cc1S(=O)(=O)NCCC(=O)Nc1cccc(Cl)c1	0	-4	44	59*	-2
Cc1ccc(S(=O)(=O)Nc2ccc3c(c2)C(=O)N([C@@H](C)CO)C[C@@H](C)[C@H](CN(C)Cc2ccccc2)OCCCC[C@@H](C)O3)cc1	/	/	/	12[16.7 µM]	/
O=[N+]([O-])c1cc(CN2CCN(c3ccccc3)CC2)c(O)c2ncccc12	1	9	80*	19	-6
COc1ccc(CNC(=O)c2cc3c(C)nc4ccccc4c3o2)c(OC)c1	0	/	57*	/	/
CCC[n+]1c(C)sc2c3c(ccc21)CCCC3	6.9*	/	4	/	/
Cc1ccc(S(=O)(=O)N[C@@H]2C=C[C@@H](CC(=O)N3CCN(c4ccccc4)CC3)O[C@H]2CO)cc1	/	/	/	3[16.7 µM]	/
C[C@@H]1CN([C@H](C)CO)C(=O)Cc2cc(NC(=O)Nc3ccc4c(c3)OCO4)ccc2O[C@@H]1CN(C)C(=O)Nc1ccc(F)cc1	/	/	/	-12[16.7 µM]	/
CCN(CCc1ccccc1)c1ccc2c(c1)C1CC2CCN1C(=O)OCc1ccccc1 (stereo not given)	0	-6	1	13	-6
C[C@@H]1CN([C@@H](C)CO)C(=O)c2cccc(NS(C)(=O)=O)c2O[C@H]1CN(C)C	/	/	/	0[16.7 µM]	/
O=S(=O)(c1cccs1)N1CCN(CC(O)COc2cc(Cl)ccc2Cl)CC1 (stereo not given)	2	4	40	?	68*
Cc1ccc(S(=O)(=O)N2C[C@@H]3[C@H]4CC[C@H](C4)[C@@H]3[C@@H](C)[C@@H]2c2ccn(Cc3ccccc3)c2)cc1	0	14	7	63*	1
Nc1nc(Nc2ccc(Cl)cc2)nc(NCc2ccco2)c1[N+](=O)[O-]	0	-48	-17	59*	-11
Cc1cc(C)c(S(=O)(=O)N2CCCCC2)cc1N(C)S(=O)(=O)c1ccc(Cl)cc1	0	20	9	95*	-6
O=C(NC1CCCCC1)C(c1ccccc1F)n1c(=O)c(-c2ccco2)nc2ccccc21 (stereo not given)	0	2	/	59*	-9
C[C@H](CO)N1C[C@H](C)[C@H](CN(C)S(=O)(=O)c2ccccc2)Oc2ccc(NC(=O)Cc3ccccc3)cc2CC1=O	/	/	/	92*[16.7 µM]	/
CCN(CC)c1ccc2cc(NC(=O)CCC(=O)O)c(=O)oc2c1	0	83*	43	51	-4
C[C@H]1CN([C@@H](C)CO)C(=O)c2cccc(NC(=O)Nc3ccccc3)c2O[C@H]1CN(C)C(=O)Nc1ccc(C(F)(F)F)cc1	/	/	/	8[16.7 µM]	/
CC(C)(C)c1ccc(C(=O)CC(=O)c2cc(Cl)ccc2O)cc1	1	-14	-61	83*	-5
COc1cc2c(cc1O)C=[N+](Cc1cccc(OC(F)(F)F)c1)CC2	/	/	/	13[16.7 µM]	/
CCCCCCCCCCCCCCCC(=O)OCC1OC(n2ccc(N)nc2=O)C(O)C1O (stereo not given)	0	10	33	75*	-2
C[C@H](CO)N1C[C@H](C)[C@H](CN(C)Cc2ccc(F)cc2)OCc2ccccc2-c2ccccc2C1=O	/	/	/	57*[16.7 µM]	/
SMILES	aDG glyco up	COUP-TFII inh	Gli-Sufu block	HIV Env fusion	GalR3 antag
COc1ccccc1-c1cn(CC[C@@H]2CC[C@@H](NC(=O)C3CCCCC3)[C@H](CO)O2)nn1	/	/	/	4[16.7 µM]	/
C[C@@H]1CCCCO[C@@H](CN(C)C(=O)Nc2ccc3c(c2)OCO3)[C@@H](C)CN([C@H](C)CO)C(=O)c2cc(NS(=O)(=O)c3ccccc3)ccc2O1	/	/	/	13[16.7 µM]	/
COc1ccc(OC(F)(F)F)cc1CC1(C)C(=O)Nc2ccc(-c3ccsc3)cc21 (stereo not given)	0	1	/	58*	0
CS(=O)(=O)N(Cc1ccc(Cl)cc1)c1ccc(C(=O)Nc2cccnc2)cc1	0	8	6	60*	-5
O=C(CCCCn1c(=O)[nH]c2ccccc2c1=O)N1CCN(c2cccc(C(F)(F)F)c2)CC1	1	11	17	83*	-5
COc1ccccc1-c1ccc(OCCCN2CCC(C(O)(c3ccccc3)c3ccccc3)CC2)cc1	/	-2	/	97*	4
O=C(Nc1ccc(S(=O)(=O)NC2=NCCCCC2)cc1)c1ccc([N+](=O)[O-])s1	8.4*	2	20	-9	-3
O=C(C1CCCCC1)N1CCCC(c2nc3c(nnn3Cc3ccccc3)c(=O)[nH]2)C1 (stereo not given)	0	20	-11	79*	-6
CCc1ccc(S(=O)(=O)/N=C2\C=C(Nc3ccc(O)cc3)C(=O)c3ccccc32)cc1	-1	/	88*	/	/
COCC(=O)Nc1ccc2c(c1)C(=O)N(C)C[C@@H](OC)[C@H](C)CN(C(=O)c1ccccc1F)[C@@H](C)CO2	/	/	/	-5[16.7 µM]	/
CCN(CC)S(=O)(=O)c1ccc(OC)c(NC(=O)CC2CCCC2)c1	0	-6	8	-10	-10
O=C(C[C@H]1CC[C@@H](NC(=O)Nc2ccc(C(F)(F)F)cc2)[C@H](CO)O1)NCCN1CCCC1	/	/	/	-11[16.7 µM]	/
O=C(Oc1ccc2c(c1)OCO2)c1cc2c(s1)CCC2	0	-4	-2	75*	-3
O=C(N[C@H]1CC[C@H](CCNS(=O)(=O)c2ccccc2)O[C@H]1CO)c1cccc(F)c1	/	/	/	6[16.7 µM]	/
C=CCn1c(COc2ccc(Cl)cc2)nnc1SCc1ccc(C#N)cc1	0	-4	16	58*	-4
CCCNC(=O)CCCCn1c(=S)[nH]c2c([nH]c3ccc(OC)cc32)c1=O	0	-19	-8	-2	-6
CN(C)S(=O)(=O)c1cccc(NC(=S)Nc2cccc3cnccc23)c1	3	44*	-1	45	1
C[C@@H]1CN([C@@H](C)CO)C(=O)c2cc(NC(=O)Nc3cccc4ccccc34)ccc2O[C@@H]1CN(C)Cc1ccc(Oc2ccccc2)cc1	/	/	/	-19[16.7 µM]	/
C[C@@H]1CN([C@@H](C)CO)C(=O)c2cc(NC(=O)Nc3ccc(F)cc3)ccc2O[C@@H]1CN(C)C(=O)Nc1ccc(C(F)(F)F)cc1	/	/	/	34[16.7 µM]	/
N#C[C@@H]1[C@@H](c2ccccc2C2=CCCCC2)[C@@H](CO)N1C(=O)Cc1ccncc1	/	/	/	12[16.7 µM]	/
COCCNc1nc(NCc2ccccc2OC)c2sccc2n1	2	27	/	13	-7
